Source: PubChem (several laboratories)
Hits are enriched below; roughly 4.5% of the tested compounds scored in any of these assays.
PrPC surface inh – inhibitors of human cell surface prion protein PrPC. P04156. TR-FRET read-out. inhibition, % at 13.8 µM. 370,000 compounds, 0.43% hits. AID 720596; in the data active = inhibition above about 24%
PfHsp40 yeast – compounds rescuing yeast from Plasmodium falciparum HSP40 toxicity; S. cerevisiae expressing PfHsp40, growth rescue, ATP luminescence; 340,000 compounds, 0.68% hits; AID 504582; growth rescue, % at 12.5 µM; in the data active = growth rescue above about 28%, passing the limit was not always enough;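 note: yeast W303a lacking pdr1 and pdr3 grown in galactose medium; growth measured after three days at 30 °C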
PrP UTR inh – inhibition of PrP 5' UTR reporter expression; cell-based PrP 5' UTR mRNA reporter, plate reader; inhibition, % (no concentration beside the values); 340,000 compounds, 0.35% hits; in the data active = inhibition above about 52%
GDH-TPI inh – counter-screen for M. tuberculosis FBA inhibitors: GDH-TPI coupled enzymes | GDH-TPI coupled enzyme counterscreen, NADH absorbance | inhibition, % at 4.8 µM | 360,000 compounds, 1.2% hits | AID 588335; in the data active = inhibition above about 30%
BJeLR lethal – kills HRASV12-expressing BJeLR cells; 300,000 compounds, 0.17% hits; BJeLR (HRASV12) viability, CellTiter-Glo ATP luminescence, 48 h; inhibition, % (no concentration beside the values); in the data active = inhibition above about 50%
Mtb FBA inh – Mtb fructose-bisphosphate aldolase inhibition | purified M. tuberculosis FBA, fluorescence read-out | 360,000 compounds, 2.3% hits | inhibition, % at 1 µM; in the data active = inhibition above about 27%
Target sequence (P9WQA3 whole entry, looked up): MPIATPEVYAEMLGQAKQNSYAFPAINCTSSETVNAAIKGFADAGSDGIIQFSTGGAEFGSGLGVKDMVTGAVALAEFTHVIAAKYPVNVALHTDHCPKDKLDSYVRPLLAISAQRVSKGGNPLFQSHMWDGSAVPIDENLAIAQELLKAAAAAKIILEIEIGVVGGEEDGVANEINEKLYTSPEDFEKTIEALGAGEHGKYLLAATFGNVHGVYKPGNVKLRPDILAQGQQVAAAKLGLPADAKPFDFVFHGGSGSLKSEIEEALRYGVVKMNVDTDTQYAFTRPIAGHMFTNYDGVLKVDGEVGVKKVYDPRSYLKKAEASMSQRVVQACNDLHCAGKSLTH
Numbers stand for hits; 0 = inactive; - = not tested or not shown; + = active, no number.

SMILES	PrPC surface inh	PfHsp40 yeast	PrP UTR inh	GDH-TPI inh	BJeLR lethal	Mtb FBA inh
O=C(OC12CCCN(C1)/C(=C/c1ccc(Cl)cc1)C2)c1ccc(Cl)cc1 (stereo unspecified)	0	-	-	-	-	-
COc1ccc(OC)c(S(=O)(=O)N2CCC(C(=O)NCC3COCCO3)CC2)c1 (stereo unspecified)	0	-	-	-	-	-
O=c1cc(/C=C/c2ccccc2)oc2ccccc12	0	0	0	32	0	0
CCN(CCC#N)c1ccc(/C=N/Nc2nc(C)cc(=O)[nH]2)c(C)c1	0	0	0	45	0	0
COC(=O)C[C@H]1CC[C@@H]2[C@@H](COc3ccc(NC(=O)c4ccccc4)cc3C(=O)N2C)O1	0	-	-	-	-	-
COc1ccc(C(=O)N/C(=C\c2ccc(-c3cccc([N+](=O)[O-])c3)o2)C(=O)NCCCN2CCOCC2)cc1	0	-	-	47.3	-	0
C=CCC[C@H](Cc1ccc(F)cc1)C(=O)OC[C@@H]1CCCN1C(=O)[C@@H](CC=C)CC(=O)NCCO	0	0	0	0	-	0
CN1CC2(Cc3c1ccc1ccccc31)C(=O)OC(C)(C)OC2=O	0	0	0	0	0	+
C=C(C)Cn1c2ccc(NC(=O)NCc3ccccc3)cc2c(=O)n1C	0	-	-	0	-	166.2
O=C(Nc1cccc(C(=O)O)c1)/C(=C/c1ccc2c(c1)OCO2)NC(=O)c1cccc(Br)c1	0	0	0	0	0	0
CCN1CCCCC(NC(=O)c2ccc(C)cc2)C1=O (stereo unspecified)	0	-	-	-	-	-
O=C(Nc1ccc(O)cc1)/C(=C/c1ccco1)NC(=O)c1ccccc1	0	0	0	39.9	0	0
N#Cc1nc(-c2ccco2)oc1NCCN1CCOCC1	0	0	0	0	0	0
COc1ccccc1Cc1c(-c2ccco2)nc2c(C)cc(Br)cn12	-	-	-	-	-	0
CCCCn1c(C)nc2c(=O)n(C)c(=O)[nH]c21	0	0	0	0	0	0
COc1ccccc1-c1nnc(NC(=O)c2ccc(S(=O)(=O)N(C)C)cc2)o1	0	0	0	34	0	0
COC(=O)[C@]12C[C@H](CC(=O)N3CCN(C(=O)c4ccco4)CC3)C(=O)N(Cc3ccccc3)C1=C[C@H](COCc1ccccc1)O[C@@H]2C	0	-	-	-	-	-
C=C1C(=O)[C@@]23[C@H](O)C[C@@H]4C(C)(C)CC[C@H](O)[C@@]4(C)[C@@H]2CC[C@@H]1[C@H]3O	70.9	0	0	0	0	0
Cc1ccc(NCC(=O)N=Nc2c(O)[nH]c3ccc([N+](=O)[O-])cc23)cc1	0	-	-	-	0	-
COc1ccccc1C#Cc1ccc2c(=O)c3ccccc3n(C)c2c1	0	0	0	0	0	0
c1ccc(-n2c(SCc3cccc4ccccc34)nnc2-c2ccccn2)cc1	0	-	-	-	-	-
COc1ccc(/C=C(/C#N)C(=O)Nc2ccc(C)cc2C)cc1C(=O)O	0	0	0	53.7	0	0
Cc1cc(NCCCN2CCOCC2)n2c(nc3ccccc32)c1C#N	0	0	0	0	0	+
CCOc1ccc(NC(=S)Nc2cc(-c3ccccc3)[nH]n2)cc1	0	105.8	0	0	0	0
COCCCNC(=O)c1ccc2c(c1)NC(=O)C(C)(C)O2	0	-	-	-	-	-
SMILES	PrPC surface inh	PfHsp40 yeast	PrP UTR inh	GDH-TPI inh	BJeLR lethal	Mtb FBA inh
O=C(CCNS(=O)(=O)c1ccc(OC(F)(F)F)cc1)Nc1cccc(S(=O)(=O)N2CCCC2)c1	0	0	0	0	-	0
OC(c1cccc(Cl)c1)c1nc(-c2cccc3cccnc23)cs1 (stereo unspecified)	0	-	-	0	-	0
Cc1cc(=O)oc2cc(OCC(=O)NCCCn3ccnc3)ccc12	0	0	0	0	0	0
COc1cccc(-c2c(C(=O)N/N=C(\C)c3cccs3)nnn2-c2nonc2N)c1	0	0	0	30.8	0	0
CC(C)[C@H](N)C(=O)N1CCC[C@@H]1C(=O)N1CCC2CCN(S(=O)(=O)c3ccccc3)CC21 (stereo partly specified)	0	-	-	-	-	-
Cc1ccc2nc(-c3ccc(NC(=O)COC(=O)c4ccco4)cc3)sc2c1	0	0	0	0	0	0
CC(C)CC(=O)Nc1ccc2oc(-c3cccnc3)nc2c1	0	0	0	0	0	129.2
c1ccc(Cn2c(SCC3CCC3)nnc2-c2cccnc2)cc1	0	-	-	-	-	-
CCC(=O)Nc1c(C#N)c2nc3ccccc3nc2n1C1CCCCC1	0	0	0	0	0	0
CC(=O)c1ccc(NC(=S)NNC(=O)c2ccncc2)cc1	0	0	0	31.6	0	0
Cn1c(/C(C#N)=C/c2ccc(-c3ccc(S(N)(=O)=O)cc3)o2)nc2ccccc21	0	0	0	40	-	0
COCCNC(=O)/C(C#N)=C1\N=C(NC(=O)c2ccco2)c2ccccc21	0	-	-	45.1	-	0
COc1ccc(S(=O)(=O)N(CC(=O)NC2CC3CCC2C3)c2ccccc2OC)cc1 (stereo unspecified)	0	0	0	0	0	0
C[C@@]12CCC3[C@@](CCC4[C@@]3(C)CCC[C@@]4(C)C(=O)NC3CCCCC3)(CC1=O)C2 (stereo partly specified)	0	0	0	0	-	0
COc1ccccc1C(=O)Oc1ccc2ccc(=O)oc2c1	0	0	0	0	0	117
COc1ccc(Cn2c(NC(=O)c3ccccc3)nc(Cc3ccccc3)c2-c2ccccc2)c(OC)c1	0	-	-	-	-	-
Cc1ccc(NC(=O)C2CC(=O)N/C(=N/N=C/c3ccco3)S2)cc1C (stereo unspecified)	-	0	0	52	0	0
CCNC(=O)c1cc2c(=O)n3cccc(C)c3nc2n(Cc2ccc(C)cc2)c1=N	0	0	0	0	0	112
CCCC(=O)Nc1c2c(nc3ccccc13)N(c1ccccc1)CC2	-	0	0	0	0	192
C#CCNC(=O)C[C@H]1C[C@@]2(C(=O)OC)C(=C[C@H](COCc3ccccc3)O[C@@H]2C)N(Cc2cccc3ccccc23)C1=O	0	-	-	-	-	-
O=C(Nc1cccc(S(=O)(=O)Nc2ccc(Cl)cc2)c1)c1ccc(Cl)nc1	29	0	0	0	0	0
Cc1ccc(S(=O)(=O)/N=C2/NC(=O)/C(=C/c3ccncc3)S2)cc1	0	-	-	-	0	-
Cn1c(=O)n(Cc2ccccc2)c2ccccc21	0	0	0	0	0	0
Cn1c(=O)c2cc(NC(=O)CCc3cccnc3)ccc2n1Cc1ccc(F)cc1	0	-	-	0	-	174.6
CN(C)/C=C/c1onc(-c2c(Cl)cccc2Cl)c1C#N	0	0	0	31.0	0	0
CCCCCC(=O)N/N=C(\C)c1ccc(NC(=O)c2ccco2)cc1	0	59	0	0	0	0
CC(NC(=O)c1ccc(=O)oc1)c1ccccc1 (stereo unspecified)	0	0	0	59	0	0
O=C(NN1C(=O)/C(=C/c2cccs2)SC1=S)c1ccncc1	0	0	0	34	0	0
O=C1CSc2ccc(C(=O)Nc3cccc(S(=O)(=O)Nc4ccc(Br)cc4)c3)cc2N1	36	0	0	0	0	0
O=C(CCCN1C(=O)/C(=C/c2cccs2)SC1=S)NNC(=O)c1cccnc1	0	0	0	33	0	0
